# In the library only some 0.87% were active in any assay of this set; here they are far more common.
# TDP1 block = qHTS Assay for Inhibitors of Tyrosyl-DNA Phosphodiesterase (TDP1) | recombinant TDP1, AlphaScreen DNA substrate cleavage | Potency, µM (doses to about 130 µM), inactives show at the top dose activity change, negative = inhibition, hits mostly inhibitors | 350,000 tested, 0.28% active; also: nearly all actives have a fitted effect of over 40% in size
# Target sequence (Q9NUW8 whole entry, looked up): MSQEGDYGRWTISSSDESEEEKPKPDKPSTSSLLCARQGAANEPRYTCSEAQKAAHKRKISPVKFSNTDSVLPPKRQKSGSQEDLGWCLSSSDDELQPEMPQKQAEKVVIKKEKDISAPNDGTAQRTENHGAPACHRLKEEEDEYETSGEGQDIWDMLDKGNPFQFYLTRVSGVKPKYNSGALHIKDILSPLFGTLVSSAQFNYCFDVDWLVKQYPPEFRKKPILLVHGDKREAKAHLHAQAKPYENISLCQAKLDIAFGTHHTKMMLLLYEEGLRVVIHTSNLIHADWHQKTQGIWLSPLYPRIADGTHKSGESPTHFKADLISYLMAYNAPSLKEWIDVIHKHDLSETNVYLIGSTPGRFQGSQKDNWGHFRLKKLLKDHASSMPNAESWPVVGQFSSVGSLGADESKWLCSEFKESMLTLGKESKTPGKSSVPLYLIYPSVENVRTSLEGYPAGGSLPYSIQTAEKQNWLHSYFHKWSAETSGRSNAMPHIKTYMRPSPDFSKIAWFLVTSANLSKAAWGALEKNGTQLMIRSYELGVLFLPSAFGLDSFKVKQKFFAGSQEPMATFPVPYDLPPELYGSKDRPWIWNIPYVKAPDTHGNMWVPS
#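 Signal: AlphaScreen proximity between streptavidin donor and anti-FITC acceptor beads on intact substrate. Reaction: Tdp1 1 nM, substrate 15 nM final, 5 min RT after 15 min compound preincubation.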
# BLM helicase inh = qHTS Assay for Inhibitors of Bloom's syndrome helicase (BLM); RecQ-like DNA helicase BLM (Homo sapiens), P54132; recombinant BLM DNA unwinding, fluorescence dequenching; Potency, µM (series often up to 56.1 µM), without a hit: top-dose activity change, negative = inhibition, hits mostly inhibitors; 350,000 tested, 0.2% active; AID 2528, 2010;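 also: plate controls were vehicle for no effect and no enzyme for full effect; nearly all actives have a fitted effect of over 35% in size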
# RECQ1 inh = qHTS Assay for Inhibitors of RecQ-Like Dna Helicase 1 (RECQ1). AID 2549, 2010. 240,000 tested, 0.54% active. RECQ1 DNA unwinding, red fluorescence kinetic read. ATP-dependent DNA helicase Q1 (Homo sapiens), P46063. Potency, µM (top dose mostly 57.3 µM), without a hit: at the top dose activity, negative = inhibition, most hits filed as inhibitors;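 also: plate controls were vehicle for no effect and no enzyme for full effect; nearly all actives have a fitted effect of over 30% in size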
#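 RECQ1T1 50 nM; forked duplex (20 bp + 30-nt ss tails) 200 nM, ATP 2 mM final; pH 8.0, 2 mM MgCl2, 2.5 ug/ml poly(dI-dC); 15 min compound preincubation; discontinuous kinetic read over 2 h at RT.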
# APEX1 inh = qHTS Assay for Inhibitors of the Human Apurinic/apyrimidinic Endonuclease 1 (APE1). DNA repair nuclease/redox regulator APEX1 (Homo sapiens), P27695. recombinant APE1, TAMRA/BHQ-2 abasic DNA cleavage fluorescence. Potency, µM (series often up to 65.8 µM), inactives show at the top dose activity change, negative = inhibition, usual class: inhibitors. 350,000 tested, 0.35% active;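 also: plate controls were vehicle for no effect and reference inhibitor for full effect; nearly all actives have a fitted effect of over 55% in size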
#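 Measures dequenching upon AP-site incision of a 5'-TAMRA/3'-BHQ-2 THF-containing duplex, 50 nM; human APE1 0.75 nM after 15 min room-temperature exposure to compound; kinetic three-point read at one-minute spacing.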
# KAT2A inh = qHTS Assay for Inhibitors of GCN5L2; 390,000 tested, 0.21% active; GCN5L2 HAT assay, ThioGlo1 CoA-SH fluorescence; Potency, µM (doses to about 58.9 µM), without a hit: top-dose activity change, negative = inhibition, most hits filed as inhibitors; AID 504327, 2011; Histone acetyltransferase KAT2A (Homo sapiens), Q92830
#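 Compounds, pin-transferred from DMSO stocks, meet 20nM GCN5L2 for 15 min before the reaction begins with H3(1-25) peptide (75uM) and acetyl-CoA (70uM). Thiol-reactive ThioGlo1 reports CoA release over 20 min at room temperature.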
# RGS4 inhibitor = Inhibitors of Regulator of G Protein Signaling (RGS) 4: qHTS; AID 504845, 2011; Potency, µM (series often up to 114 µM), for inactives: top-dose activity change, negative = inhibition, hits mostly inhibitors; 390,000 tested, 0.039% active; Regulator of G-protein signaling 4 (Homo sapiens), P49798; Transcreener GDP fluorescence polarization, RGS4-accelerated GTP hydrolysis; also: nearly all actives have a fitted effect of over 75% in size
#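 MLSMR compounds (23 nl, pin-transferred) preincubated 10 min at room temperature with a 500nM (2x) first reagent, then RGS4 at 900nM (2x) plus Transcreener GDP mix added; fluorescence polarization (620/688 nm) read before and after 90 min at 30 °C.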
# The depositor's hits bear a star; i = inactive; ? = inconclusive; . = no result given; ! = not active in a repeat; [ ] = dose if it differs, or a comment. Calls follow the shape of the dose curve; as a rule, active = well fitted curve in the direction sought with a large enough effect; inconclusive = small, poorly fitted or top-dose-only effect, or another doubt; inactive = no such curve, though single readings can be large; an effect the other way counts as inactive or inconclusive. Unless noted, % is scaled to controls: 0 for no effect and ±100 for the full control effect; potency is read from the fitted curve at half-maximal effect.
SMILES,TDP1 block,BLM helicase inh,RECQ1 inh,APEX1 inh,KAT2A inh,RGS4 inhibitor
O/C=c1\ccc2cccc3nc(C(F)(F)F)nc1c23,.,14µM*,.,-27%,-25%,?
O=C1NN(c2ccccc2)C(=O)/C1=C\c1ccc(-c2cc([N+](=O)[O-])ccc2O)o1,4%,-6%,28µM*,6%,-16%,?
NS(=O)(=O)c1cc(C(=O)NC2CCSc3ccccc32)ccc1Cl (stereo not drawn),1.3µM*,8.9µM*,.,0.12µM*,?,?
Nc1ccc(/C=C/c2ccc(N)cc2S(=O)(=O)O)c(S(=O)(=O)O)c1,.,52%,.,.,13µM*,.
COc1ccc(OC)c(C2CC(=O)N3CN(c4ccc(C)c(Cl)c4)CSC3=C2C#N)c1 (stereo not drawn),8%,-6%,-5%,-1%,14µM*,?
COc1ccc(C(=O)N(Cc2ccco2)Cc2cccs2)c(OC)c1,6%,.,.,.,.,23%
CN1CCC(=O)N(C(CSc2ccc(Br)cc2)c2ccccc2)CC1 (stereo not drawn),10%,5%,7%,-4%,.,5%
Nc1cn(C2OC(CO)C(O)C2O)c(=O)[nH]c1=O (stereo not drawn),56µM*,-1%,.,19µM*,-5%,5%
O=C(Nc1ccccc1)Nc1nc(Nc2cc(F)cc(F)c2)nc(NC2CCCC2)n1,1%,.,.,.,.,.
COc1ccc(-c2cc(C(=O)OCC(=O)N3CCCC3)c3ccccc3n2)cc1,-4%,-5%,6%,3%,-12%,17%
O=c1ccn(C2OC(COP(=O)(O)OC3C(CO)OC(n4ccc(=O)[nH]c4=O)C3O)C(O)C2O)c(=O)[nH]1 (stereo not drawn),.,0%,.,.,3%,.
O=C(OCc1cc(=O)n2c(n1)sc1ccccc12)c1ccc2c(=O)n3c(nc2c1)CCC3,50µM*,-13%,-22%,?,-22%,-20%
CC(=O)C1=C(c2ccccc2)NC(=S)NC1c1cc(Cl)c(OC(C)C)c(Cl)c1 (stereo not drawn),7%,-9%,-22%,-7%,-13%,?
CC1(C)OC(=O)C2(Cc3ccccc3N3CCC(c4ccccc4)CC32)C(=O)O1 (stereo not drawn),2%,.,.,.,.,-24%
O=C(C1CC1)N1CCN=C1SCc1ccc(F)cc1,-3%,-8%,-9%,0%,-1%,-16%
OCCN1CCN(C(c2cccs2)c2ccc3cccnc3c2O)CC1 (stereo not drawn),7.1µM*,-7%,-7%,-2%,-16%,.
CCn1cc(CN2CCC(n3nccc3NC(=O)c3ccc4c(c3)OCO4)CC2)c(C)n1,1.8µM*,-10%,.,3%,-1%,16%
O=C1CCCC2=C1C1(CCS(=O)(=O)C1)N=C(Nc1nc3ccccc3o1)N2 (stereo not drawn),-8%,.,.,.,.,.
O=C1C=C(c2ccc3cc[nH]c3c2)C[C@@H](c2ccc3c(c2)OCO3)C1,?,.,.,12µM*,-20%,9%
CCN(CC)C(=S)SCC(=O)c1ccc(F)cc1,0%,0%,-1%,-5%,-4%,-1%[11.4 µM]
Cc1cccc(Nc2ncccc2C(=O)O)c1C,3%,1%,7%,2%,-1%,5%
COc1ccc(OC)c2sc(N(CCCN(C)C)C(=O)c3ccc(S(=O)(=O)N4CCc5ccccc5C4)cc3)nc12,10%,.,.,30µM*,-4%,.
Cc1cccc(C(=O)NCC(=O)OC(C(=O)Nc2cc(C(F)(F)F)ccc2Cl)c2ccccc2)c1 (stereo not drawn),-3%,.,.,.,.,.
COc1ccc(-n2nc(C(=O)NCC(=O)NC(C)C)c3ccccc3c2=O)cc1Cl,.,-2%,.,-5%,7.1µM*,8%
Cc1ccc(NC(=O)CN(C)C(=O)c2cc3c(s2)CCCCC3)cc1,0%,.,.,24%,-6%,-2%
SMILES,TDP1 block,BLM helicase inh,RECQ1 inh,APEX1 inh,KAT2A inh,RGS4 inhibitor
C=CCN(CC=C)C(=S)Nc1ccc2nsnc2c1,3%,3.5µM*,-4%,-12%,-18%,-40%
O=C(N/N=C/c1c(Cl)cccc1Cl)c1ccc(-n2cnnn2)cc1,56µM*,.,.,18%,-5%,-19%
CCCC[C@H]1CCCO[C@@](C(=O)NCCN2CCOCC2)(C(F)(F)F)C1,1%,-11%,9%,-1%,.,-7%
CC(=O)Nc1ccc(NC(=O)c2cc(S(=O)(=O)N3CCCCC3)ccc2C)cc1,2%,.,.,2%,-2%,18%
C/C(=C\C=C(C#N)C#N)c1cc(C#N)c(N)o1,8%,?,14µM*,?,-5%,-20%
O=C(CSc1nnc(-c2ccccc2)n1Cc1ccccc1)N1CCOCC1,2%,-3%,3%,8%,2%,-4%
CC(C)(C)OC(=O)C[C@@H]1C/C=C\C[C@@H](CC(=O)N(CCO)Cc2ccccc2)C(=O)N[C@H](C(C)(C)C)COC1=O,-3%,.,.,12µM*,0%,9%
Oc1ccc(N=Cc2ccc(O)c(O)c2)cc1,0%,28µM*,i,7%,-11%,-24%
COc1ccc2nc3c(cc2c1)Cn1c-3nc2ccccc2c1=O,2%,-10%,20%,16%,.,5%
CC(=O)Nc1ccc(S(=O)(=O)Nc2nc3nc(-c4ccccc4)cc(-c4ccccc4)n3n2)cc1,.,1%,.,-9%,?,-34%
CCOCC(=O)Nc1ccc(-c2cn3cccnc3n2)cc1,0%,-3%,7%,-19%,35µM*,-20%
CC(=O)c1ccc(/C=C/c2nc3ccccc3n2C)o1,8%,-8%,-18%,?,11µM*,-28%
O=c1/c(=C\c2cc([N+](=O)[O-])cc([N+](=O)[O-])c2O)sc2nc3ccccc3n12,3%,-6%,14µM*,35µM*,?,?
COC1=C(C(=O)c2ccccc2)C(=O)C2(CC=C(C)C)C[C@H](C(=O)OCC(F)(F)F)C(C)(C)[C@@]1(CC=C(C)C)C2=O (tested in a mixture with another compound),8%,-1%,i,-2%,.,.
CCOC(=O)/C(=C\C=C1/Sc2cc(OCC)c(OCC)cc2N1CC)C(C)=O,-1%,-8%,-15%,15%,-4%,-3%
O=C(NCc1ccc(F)cc1)n1c(-c2ccccc2)c(P(=S)(c2ccccc2)c2ccccc2)c2ccccc21,-2%,.,.,.,.,.
CN(C)/C=C1\C(=O)ON=C1c1ccccc1,1%,2%,-5%,-5%,-4%,8%
CC(=O)NCCNc1ncncc1-c1ccccc1C(F)(F)F,32µM*,5%,-28%,0%,-17%,.
Nc1c(C(=O)Nc2ccc(Br)cc2)sc2nc(-c3ccco3)ccc12,3%,-21%,-22%,-14%,-23%,-20%

# Compound activity as filed in PubChem BioAssay.
